PubChem BioAssay (NCATS)
Several values for one entry are separate records, joined by “and”; a condition that tells them apart may be missing. Equal values may be shown once. Values without a mark were called inactive. Results filed as inconclusive are left out. Activity calls are given as the source filed them. Unless noted, calls follow the shape of the dose curve; as a rule, active = well fitted curve in the direction sought with a large enough effect; inconclusive = small, poorly fitted or top-dose-only effect, or another doubt; inactive = no such curve, though single readings can be large; an effect the other way counts as inactive or inconclusive.

Columns and labels:
[1] = Drug repurposing screens with cells derived from glioblastoma tumor samples (AID 1345199); settings: GBM patient neurospheres viability, ATP luminescence, 48 h; also: nearly all actives have a fitted effect of over 40% in size; also: potency is read from the fitted curve at half-maximal effect; as to activity, negative = cell killing: % is scaled to controls: 0 for no effect and ±100 for the full control effect
How it was run: (§1)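 Primary testing used CD133+ neurospheres from four GBM patients, seven concentrations, 48 h exposure and ATP-based viability; confirmation added three slower-growing patient lines.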

astro = control astrocytes; assay: as above; settings: viability, ATP luminescence, 48 h; series mostly up to 45.9 µM
How it was run: as §1

[2] = target: Nuclear receptor subfamily 1 group I member 2 (Rattus norvegicus) (UniProt Q9R1A7); assay: qHTS assay for small molecule activators of the rat pregnane X receptor (rPXR) signaling pathway (AID 651751; call rule not given here; also: 0% is about no effect); settings: rPXR reporter cells, luciferase (One-Glo), 24 h
Nuclear receptor subfamily 1 group I member 2 (Rattus norvegicus), sequence (Q9R1A7 whole entry, looked up): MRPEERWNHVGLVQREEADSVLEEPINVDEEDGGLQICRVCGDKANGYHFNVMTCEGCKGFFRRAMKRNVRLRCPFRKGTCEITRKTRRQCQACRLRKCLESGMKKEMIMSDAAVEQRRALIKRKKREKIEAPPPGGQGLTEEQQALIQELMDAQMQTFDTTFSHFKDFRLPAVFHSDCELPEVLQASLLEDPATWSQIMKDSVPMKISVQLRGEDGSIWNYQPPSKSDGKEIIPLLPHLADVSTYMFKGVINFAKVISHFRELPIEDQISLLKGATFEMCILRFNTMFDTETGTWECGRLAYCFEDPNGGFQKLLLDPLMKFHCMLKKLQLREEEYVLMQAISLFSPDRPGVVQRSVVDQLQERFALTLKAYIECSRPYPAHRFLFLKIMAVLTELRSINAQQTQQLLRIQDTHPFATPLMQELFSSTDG

[3] = qHTS assay for small molecule activators of the human pregnane X receptor (PXR) signaling pathway (AID 720659; call rule not given here; also: 0% is about no effect); settings: DPX-2 HepG2 CYP3A4-luciferase, 24 h; series mostly up to 92.3 µM
[4] = qHTS assay to identify inhibitors of the type 1 interferon - major histocompatibility complex class I in skeletal muscle: Counter screen cell viability and HiBit confirmation (AID 1347412); settings: iHSKM muscle cells + IFN-b, HiBiT or CellTiter-Glo, 24 h; Potency: HiBiT; Viability, at 45.9 µM (top of the series); also: nearly all actives have a fitted effect of over 60% in size; also: potency is read from the fitted curve at half-maximal effect
How it was run: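 Myoblasts (C25cl48, HLA-B HiBiT) seeded in medium without dexamethasone, IFN-b 4 ng/ml added except unstimulated columns; 1 hr later compounds pinned (12-pt 1:3, top 46 uM final). Incubated 24 hrs, lysed 10 min, luminescence measured.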

[5] = at 45.9 µM (top of the series), tumour line D
[6] = at 46.1 µM (top of the series), tumour line C
[7] = at 45.9 µM (top of the series), tumour line B

## [O]=[Cr](=[O])([OH])[O][Cr](=[O])(=[O])[OH]
[1]; [5]
  activity, negative = cell killing: -3.21%
[1]; [6]
  activity, negative = cell killing: -22.8% and -5.59%
astro
  Potency: inactive

## CN1CCCC(=C(c2cccs2)c2cccs2)C1
[1]; [7]
  activity, negative = cell killing: -10.4%
[1]; [5]
  activity, negative = cell killing: -24.1%
astro
  Potency: inactive

## O=[N+]([O-])c1cc(I)c(O)c(I)c1
[1]; [6]
  activity, negative = cell killing: -4.29%
[1]; tumour line A
  Potency: 25.1 µM (active)
[1]; tumour line D
  Potency: 22.4 µM (active)
astro
  Potency: 35.5 µM (active)

## CC(=O)O[C@H]1C[C@H](O[C@H]2[C@@H](O)C[C@H](O[C@H]3[C@@H](O)C[C@H](OC4CC[C@@]5(C)[C@H](CC[C@@H]6[C@@H]5CC[C@]5(C)[C@@H](C7=CC(=O)OC7)CC[C@]65O)C4)O[C@@H]3C)O[C@@H]2C)O[C@H](C)[C@H]1O[C@@H]1O[C@H](CO)[C@@H](O)[C@H](O)[C@H]1O (stereo not given in full)
astro
  Potency: 0.251 µM (active)

## C=CCN=C=S
[1]; [7]
  activity, negative = cell killing: -6.51%
[1]; [5]
  activity, negative = cell killing: -10.4%
[1]; [6]
  activity, negative = cell killing: 6.26%
astro
  Potency: inactive
[2]
  max response: 3.71%
[3]
  outcome: inactive

## c1ccc(C2(N3CCCC3)CCCCC2)cc1
[1]; [6]
  activity, negative = cell killing: -27.4%
[1]; tumour line A
  Potency: 11.2 µM (active)
astro
  Potency: inactive

## CCC/C=C/C=C/C(=O)O[C@H]1/C(=C/C(=O)OC)C[C@H]2C[C@H]([C@@H](C)O)OC(=O)C[C@H](O)C[C@@H]3C[C@H](OC(C)=O)C(C)(C)[C@](O)(C[C@@H]4C/C(=C/C(=O)OC)C[C@H](/C=C/C(C)(C)[C@]1(O)O2)O4)O3
[1]; [7]
  activity, negative = cell killing: -7.48%
[1]; [5]
  activity, negative = cell killing: -24.1%
astro
  Potency: inactive

## O=C(CCl)c1ccc(Oc2ccc(C(=O)CCl)cc2)cc1
[1]; [7]
  activity, negative = cell killing: -24.4%
[1]; [5]
  activity, negative = cell killing: -6.59%
[1]; [6]
  activity, negative = cell killing: -8.36%
astro
  Potency: inactive

## OC(c1ccccc1)(c1ccccc1)C1CN2CCC1CC2 (stereo not given)
[1]; [7]
  activity, negative = cell killing: -13.1%
[1]; tumour line A
  Potency: 12.6 µM (active)
astro
  Potency: inactive

## C[C@]12CC[C@H]3[C@@H](CCC4=C(O)C(=O)CC[C@@H]43)[C@@H]1CC[C@@H]2OC(=O)CCC1CCCC1
[1]; [7]
  activity, negative = cell killing: -11.4%
[1]; [5]
  activity, negative = cell killing: -14.1%
[1]; [6]
  activity, negative = cell killing: -19.8%
astro
  Potency: inactive

## c1ccc2c(c1)[I+]c1ccccc1-2
[4]
  Potency: 7.01 µM (active)

## [Cl-].[Cl-].[Hg+2]
astro
  Potency: 7.94 µM (active)

## O=C(O)c1cc[c]([Hg][Cl])cc1
[2]
  max response: -6.42%
[3]
  outcome: inactive

## C[C@H]1CC[C@]2(NC1)O[C@H]1C[C@H]3[C@@H]4CC[C@H]5C[C@@H](O[C@@H]6O[C@H](CO)[C@H](O[C@@H]7O[C@H](CO)[C@@H](O)[C@H](O[C@@H]8OC[C@@H](O)[C@H](O)[C@H]8O)[C@H]7O[C@@H]7O[C@H](CO)[C@@H](O)[C@H](O)[C@H]7O)[C@H](O)[C@H]6O)CC[C@]5(C)[C@H]4CC[C@]3(C)[C@H]1[C@@H]2C
astro
  Potency: 3.16 µM (active)

## O=C1CN(O)C(c2ccccc2)=c2cc(Cl)ccc2=N1
astro
  Potency: inactive

## CN1C2CCC1CC(OC(c1ccccc1)c1ccc(Cl)cc1)C2 (stereo not given)
astro
  Potency: 17.8 µM (active)

## [S]=[Sb](=[S])[S][Sb](=[S])=[S]
astro
  Potency: inactive

## COc1ccc2c3c1O[C@H]1C(=O)CC[C@H]4[C@@H](C2)N(C)CC[C@]314
astro
  Potency: inactive

## NNC(N)=O
[2]
  max response: 4.4%
[3]
  outcome: inactive

## [H+].[H+].[Hg+2].[O-]B([O-])[O-].[c-]1ccccc1
astro
  Potency: 2.82 µM (active)

## O=C1C=C2C=C[C@@H]3C[C@@]2(O1)[C@H]1CCCCN31
astro
  Potency: 17.8 µM (active)

## CCCCCCCCOC(=O)c1ccccc1C(=O)OCCCCCCCC
astro
  Potency: inactive
[2]
  max response: -1.02% and 3.16%
[3]
  outcome: inactive

## CNc1ccc2oc(C[C@H]3O[C@@]4(CC[C@H]3C)O[C@H]([C@H](C)C(=O)c3ccc[nH]3)[C@H](C)C[C@H]4C)nc2c1C(=O)O
[4]
  Potency: 2.49 µM (active)

## O=P(O)(O)C(Cl)(Cl)P(=O)(O)O
astro
  Potency: inactive

## CCNC1(c2cccs2)CCCCC1=O (stereo not given)
astro
  Potency: inactive

## Cc1c2ccncc2c(C)c2c1[nH]c1ccccc12
[4]
  Potency: 15.7 µM (active)

## O=C(C[C@@H]1NCCC[C@H]1O)Cn1cnc2cc(Br)c(Cl)cc2c1=O
astro
  Potency: inactive

## C[C@@H](CO)NC(=O)[C@@H]1C=C2c3cccc4[nH]cc(c34)C[C@H]2N(C)C1
astro
  Potency: inactive

## CN1[C@@H]2CC[C@H]1CC(OC1c3ccccc3CCc3ccccc31)C2 (stereo not given in full)
astro
  Potency: inactive

## CC(=O)O[C@H]1C[C@H](O[C@H]2[C@@H](O)C[C@H](O[C@H]3[C@@H](O)C[C@H](O[C@H]4CC[C@@]5(C)[C@H](CC[C@@H]6[C@@H]5C[C@@H](O)[C@]5(C)[C@@H](C7=CC(=O)OC7)CC[C@]65O)C4)O[C@@H]3C)O[C@@H]2C)O[C@H](C)[C@H]1O[C@@H]1O[C@H](CO)[C@@H](O)[C@H](O)[C@H]1O
astro
  Potency: 0.282 µM (active)

## C[C@H]1CC[C@]2(NC1)O[C@H]1C[C@H]3[C@@H]4CC[C@H]5C[C@@H](O)CC[C@]5(C)[C@H]4CC[C@]3(C)[C@H]1[C@@H]2C
astro
  Potency: inactive

## CCN(CC)CCO[C@H]1CC[C@@]2(C)C(=CC[C@@H]3[C@@H]2CC[C@]2(C)C(=O)CC[C@@H]32)C1
astro
  Potency: inactive

## CC(C)(C)c1cc(C=C(C#N)C#N)cc(C(C)(C)C)c1O
[4]
  Potency: inactive

## CC1(C(=O)O)C2CCC(O2)C1(C)C(=O)O (stereo not given)
[4]
  Potency: inactive

## COc1ccc2c3c1O[C@H]1[C@@H](O)C=C[C@H]4[C@@H](C2)NCC[C@@]341
astro
  Potency: inactive

## O=c1c2ccccc2[se]n1-c1ccccc1
astro
  Potency: 22.4 µM (active)

## CC[C@H](C)[C@H]1O[C@]2(C=C[C@@H]1C)C[C@@H]1C[C@@H](C/C=C(\C)[C@@H](O[C@H]3C[C@H](OC)[C@@H](O[C@H]4C[C@H](OC)[C@@H](O)[C@H](C)O4)[C@H](C)O3)[C@@H](C)/C=C/C=C3\CO[C@@H]4[C@H](O)C(C)=C[C@@H](C(=O)O1)[C@]34O)O2
[3]
  outcome: inactive

## C[C@]12CC[C@H](O)C[C@H]1CC[C@@H]1[C@@H]2CC[C@]2(C)[C@@H](c3ccc(=O)oc3)C[C@H]3O[C@]132
astro
  Potency: 1.58 µM (active)

## CNC(=O)Oc1ccccc1C(=O)Nc1ccccc1
astro
  Potency: 22.4 µM (active)

## C[C@@H]1O[C@@H](O[C@H]2C[C@@H](O)[C@]3(CO)[C@@H]4C(CC[C@]3(O)C2)[C@@]2(O)CC[C@H]([C@@H]3COC(=O)C3)[C@@]2(C)C[C@H]4O)[C@H](O)[C@H](O)[C@H]1O (stereo not given in full)
[4]
  Potency: 0.557 µM (active)

## C[C@]12CC[C@H](OS(=O)(=O)O)CC1=CC[C@@H]1[C@@H]2CC[C@]2(C)C(=O)CC[C@@H]12
astro
  Potency: inactive

## Cc1cc(C)cc(C(=O)OC2C[C@H]3CC[C@@H](C2)N3C)c1 (stereo not given in full)
astro
  Potency: inactive
